# Source: PubChem BioAssay AID1117362 (Southern Research Institute, 2015)
# In all, about 3,600 compounds went through this assay and about 100 (2.8%) were called active.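 Rule for the calls: active = inhibition above 30% at one or more concentrations, seen consistently on every test date; inconclusive = results that disagree between repeat test dates; inactive = the rest.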 The list is a sample of the results.
# Experiment: biotin-GST/anti-GST TR-FRET signal inhibitors, dose response, artefact control for Vif-APOBEC3G degradation inhibitor project, biochemical (AID 1117362);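 note: biotinylated GST protein used in place of GST-Vif 1-94 and biotin-A3G peptide; detects fluorescence quenchers or blockers of GST binding to anti-GST antibody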
# Settings: TR-FRET counter screen; series mostly up to 100 µM
row,Compound,IC50
1,O=[N+]([O-])c1cc(CN2CCOCC2)c2cccnc2c1O,inactive
2,Cc1cc(C(=O)O)ccc1-n1c(C)ccc1C,inactive
3,CCOC(=O)C1CCCN(C(=O)c2ccc(CNc3c(N4CCC(C)CC4)c(=O)c3=O)cc2)C1 (configuration not stated),inactive
4,COC(=O)C1=C(C)NC(=O)/C1=C\c1cc(C)n(-c2ccccc2C)c1C,inactive
5,CC(=O)Nc1ccc(NC(=O)C(C)OC(=O)CC23CC4CC(CC(Br)(C4)C2)C3)cc1 (configuration not stated),inactive
6,O=c1oc(/C=C/c2ccco2)nc2sc3c(c12)CCC3,inactive
7,Cc1cc(C(=O)CSc2nnc(-c3ccco3)o2)c(C)n1Cc1ccco1,inactive
8,COC(=O)Cn1c(CCC(=O)O)ccc1-c1ccccc1,inactive
9,CCNc1ccc(Br)cc(C(=O)/C=C/c2ccc3c(c2)OCO3)c1=O,inactive
10,Cn1cccc1C(=O)NC(=O)COC(=O)CC12CC3CC(CC(Br)(C3)C1)C2,inactive
11,CCc1ccc(CC)c(S(=O)(=O)Nc2ccc(C(=O)O)c(O)c2)c1,inactive
12,N#C/C(=C\c1ccc([N+](=O)[O-])o1)C(=O)Nc1ccc(F)cc1,inactive
13,CCc1ccccc1NC(=O)c1cccc(NC(=O)/C=C/c2ccco2)c1,inactive
14,C=C(C)C(=O)Nc1cccc(C2=NOC3(C2)C[C@@H](C(N)=O)N(C(=O)CC(c2ccccc2)c2ccccc2)C3)c1 (some centres not stated),inactive
15,CC(=O)c1cccc(NC(=O)CN2C(=O)NC3(CCCCCCC3)C2=O)c1,inactive
16,Cc1cc(C(=O)CSc2nnnn2C)c(C)n1CCc1ccc(Cl)cc1,inactive
17,C=CCN=c1scc(-c2ccco2)n1/N=C/c1ccc(O)c(O)c1O,inactive
18,CCc1c(C)sc(NC(=O)c2cc(-c3ccco3)on2)c1C#N,inactive
19,CCOc1ccc(-c2nnn(CC(=O)c3ccc4c(c3)OCCO4)n2)cc1OCC,inactive
20,Cc1ccc(CCC(=O)Nc2ccc(S(N)(=O)=O)cc2)o1,inactive
21,O=C(N/N=C/c1cn(Cc2cccc(F)c2)c2ccccc12)c1cc(O)cc(O)c1,inactive
22,Cc1ccc(NC(=O)CN(C)C(=O)c2cccc(-n3cccc3)c2)cc1,inactive

row,Compound,IC50
1,O=C(O)C1Nc2c(Cl)cc(Cl)c(Cl)c2C2C=CCC12 (configuration not stated),inactive
2,COC(=O)CCCC(=O)Nc1c(F)c(F)c(F)c(F)c1F,inactive
3,COc1ccc2[nH]c(=O)c(CN(Cc3ccco3)C(c3nnnn3Cc3ccccc3)C(C)C)cc2c1 (configuration not stated),inactive
4,CN(C)c1ccc(NC(=O)CSc2nc3ccccc3c(=O)n2C2CCCCC2)cc1,inactive
5,Cc1cc(C(=O)CSc2nc3ccccc3c(=O)[nH]2)c(C)n1C,inactive
6,COc1cccc(CNC(=O)CCNS(=O)(=O)c2cccs2)c1,inactive
7,CN1CCC(N(C)C(=O)COc2ccccc2-c2ccccc2)CC1,inactive
8,CCc1cc(=O)n2[nH]c(C)c(-c3ccccc3OC)c2n1,inactive
9,COC(=O)c1ccc(COc2ccccc2/C=C(\C#N)C(=O)Nc2c(C)cc(C)cc2C)cc1,inactive
10,C(=C\c1ccco1)/C=N/n1cnnc1,inactive
11,CC1(C)OC(=O)C(=C2CCCN2)C(=O)O1,inactive
12,COC(=O)C(C)Sc1nnc(Cc2cc(=O)[nH]c(=O)[nH]2)n1-c1cc(C)ccc1C (configuration not stated),inactive
13,O=C(O)CCCCC1CCSS1 (configuration not stated),inactive
14,O=C(OC1CCCCC1)c1ccc2c(c1)C1C=CCC1C(C(=O)O)N2 (configuration not stated),inactive
15,CCOC1(OCC)N=C(N)C2(C#N)C(c3cccc(OC)c3OC)C12C#N (configuration not stated),inactive
16,CC/C(=C\C(=O)c1ccncc1)Nc1ccc(O)cc1,inactive
17,CNC(=O)c1ccccc1NC(=O)c1ccc(C)c(S(=O)(=O)N2CCCCC2)c1,inactive
18,CCC(C)(C)n1nnnc1C(c1ccc2ncccc2c1)N1CCN(c2ccc(O)cc2)CC1 (configuration not stated),inactive
19,CCOc1ccc(Nc2nc3ccccc3n3nnnc23)cc1,inactive
20,COc1cccc(-n2c(Cc3cc(=O)[nH]c(=O)[nH]3)nnc2SCC(=O)NC2CCCC2)c1,inactive
21,O=P(O)(CN1CCCCCC1)CN1CCCCCC1,inactive
22,O=[N+]([O-])c1c(NCCCO)cc(SCc2ccco2)c2nonc12,inactive

row,Compound,IC50
1,O=C(CSc1nnnn1-c1ccccc1)Nc1ncc2c(n1)CC(c1ccco1)CC2=O (configuration not stated),inactive
2,O=C(Nc1ccn(-c2ccccc2)n1)c1ccccc1Br,inactive
3,O=C(c1cc(-c2ccco2)on1)N1CCN(c2ccccc2)CC1,inactive
4,Oc1ccc2ccccc2c1C1Nc2cccc3cccc(c23)N1,inactive
5,CN(CC(=O)Nc1cccc(F)c1)C(=O)c1cccc(-n2cccc2)c1,inactive
6,COc1ccc(NC(=S)NCCc2ccccc2OC)c(OC)c1,inactive
7,CCOC(=O)c1cc(NC(=O)N2CCCc3ccccc32)c(C)nc1C,inactive
8,COc1ccc(-n2c(Cc3cccn3C)nnc2SCC(N)=O)cc1,inactive
9,O=C(O)C1Nc2c(C(=O)N3CCOCC3)cccc2C2C=CCC12 (configuration not stated),inactive
10,COc1cc(C(=O)NCC(c2ccco2)N2CCCC2)ccc1OCc1c(C)noc1C (configuration not stated),inactive
11,c1cn2cc(CSC3CCCCC3)nc2s1,inactive
12,Cc1occc1-c1nnc(SCC(=O)N2CCN(c3ccccc3)CC2)n1C,inactive
13,CCOc1cccc(CNCCNC(=O)c2nonc2N)c1,inactive
14,Cc1cc(NC(=O)CCNS(=O)(=O)c2cc(Br)cnc2N)ccc1Br,inactive
15,FC(F)(F)c1cc(-c2ccco2)nc(NCc2cccnc2)n1,inactive
16,O=C(CCN1C(=O)/C(=C/c2cccs2)SC1=S)NC1=NCCS1,inactive
17,Cc1ccc(N2C(=O)/C(=C\c3ccco3)SC2=S)cc1,inactive
18,CCOc1cc(CNc2ccc(O)cc2)ccc1OCc1ccc(Cl)cc1Cl,inactive
19,Cc1oc(-c2ccc(Cl)cc2)cc1-c1nn2c(-c3ccoc3C)nnc2s1,inactive
20,COc1cccc(C(C#N)N2CCCCC2)c1O (configuration not stated),inactive
21,Cc1cc(C(=O)CSc2nnc(-c3ccccc3)n2Cc2ccc3c(c2)OCO3)c(C)n1C,inactive
22,CNC(=O)[C@@H]1C[C@H]1[C@@H](NC(=O)OCc1ccccc1)c1ccccc1,inactive

row,Compound,IC50
1,CSc1nc(NCCOCCO)c2sc3nc(-c4ccco4)c4c(c3c2n1)CCC4,inactive
2,COc1cccc(C2C(C#N)=C(N)OC3=C2C(=O)CC(c2ccco2)C3)c1OCc1ccc(F)cc1 (configuration not stated),inactive
3,Cc1ccc[n+](-c2[nH]c(=O)sc2/C=N/NC(=O)c2ccccc2[O-])c1,inactive
4,CN(C)C(=O)c1nc2ccc(Cl)cn2c1CN1CCCC(OCc2ccccc2)C1 (configuration not stated),inactive
5,CC1(C)CCCN(C(=O)c2coc(=O)c(Br)c2)C1,inactive
6,CCC(c1nnnn1Cc1ccco1)N(Cc1ccccc1OC)Cc1cc2cc(C)ccc2[nH]c1=O (configuration not stated),inactive
7,COc1ccc(-n2c(C)cc(C(=O)CSc3nn4c(=O)c(C(C)(C)C)nnc4s3)c2C)cc1,inactive
8,C=CCOC(=O)C1=C(C)NC(SCC(=O)Nc2ccccc2)=C(C#N)C1c1ccco1 (configuration not stated),inactive
9,CNc1ccccc(-c2ccc3cc4c(cc3n2)OCO4)c1=O,inactive
10,S=c1[nH]nc(COc2ccc3c(c2)OCO3)n1-c1ccccc1,inactive
11,Cc1cc(C)nc(N2CCC(C(=O)O)CC2)n1,inactive
12,C=CCn1c(O)c(C(CC)=NCCN2CCOCC2)c(=O)[nH]c1=O,inactive
13,COC(C(=O)C(O)C(C)O)C1Cc2cc3cc(OC4CC(OC5CC(O)C(O)C(C)O5)C(O)C(C)O4)c(C)c(O)c3c(O)c2C(=O)C1OC1CC(OC2CC(OC3CC(O)C(OC)C(C)O3)C(O)C(C)O2)C(O)C(C)O1 (configuration not stated),inactive
14,O=C(C1CCCN1S(=O)(=O)c1cccc2cccnc12)N1CCN(c2ccccc2)CC1 (configuration not stated),inactive
15,CC1=C(C#N)C(=O)N(C)C(C)(C)C1,inactive
16,CC(C)n1c(=NC(=O)c2ccco2)c(C#N)cc2c(=O)n3ccccc3cc21,inactive
17,O=C(Nc1ccc(F)cc1)C(c1ccccc1)N1CCN(S(=O)(=O)c2ccc3ccccc3c2)CC1 (configuration not stated),inactive
18,C=CCn1c(COc2ccc(F)cc2)nnc1SCC(=O)NC(=O)NCc1ccco1,inactive
19,O=C(Nc1ccccc1N1CCCC1)c1ccc(Br)o1,inactive
20,CCCCC(=O)NC(=S)Nc1cc(C(=O)O)ccc1Cl,inactive
21,COCCNC(=O)c1ccc(CS(=O)(=O)c2c(Cl)cccc2Cl)o1,inactive
22,Cc1cc(C(=O)CCl)c(C)n1-c1c(C)n(C)n(-c2ccccc2)c1=O,inactive

row,Compound,IC50
1,CCOC(=O)C1CCN(C(=O)COc2ccc(S(=O)(=O)NC(C)C)cc2)CC1,inactive
2,CCOC(=O)Cc1cc(=O)n2[nH]c(C)cc2n1,inactive
3,Clc1ccc(OCc2nn3c(-c4ccco4)nnc3s2)c(Cl)c1,inactive
4,CC(C)CC(=O)Nc1nnc(-c2ccco2)s1,inactive
5,COCCNc1nnc(SC(C)C(=O)Nc2ccc(-c3nc4ccc(C)cc4s3)cc2)s1 (configuration not stated),inactive
6,N#CC1=C(N)OC2=C(CCC/C2=C/c2ccoc2)C1c1ccoc1 (configuration not stated),inactive
7,CCOC(=O)/C=C1\SCC(=O)N1CC(=O)NC(C)c1ccc(F)cc1 (configuration not stated),inactive
8,O=C(/C=C/c1ccco1)NC(=S)Nc1ccccc1N1CCOCC1,inactive
9,CCOc1ccc(NCC2CCOC(C)(C)C2)cc1 (configuration not stated),inactive
10,CN1CCc2nc3ccc(Cl)cc3c(-c3ccccc3Cl)c2C1,inactive
11,O=C(NC1CCC(C(=O)O)CC1)OCc1ccccc1 (configuration not stated),inactive
12,Cc1ccc(/C=C/C(=O)Nc2cccc(S(=O)(=O)N3CCOCC3)c2)o1,inactive
13,O=C1CC(Nc2ccc(N3CCOCC3)cc2)C(=O)N1c1ccccc1F (configuration not stated),inactive
14,Cc1cc2ccccc2n1CCNC(=O)C1CCCCC1,inactive
15,CC(/C=N/n1c(-c2ccncc2)n[nH]c1=S)=C\c1ccco1,inactive
16,Cc1cccc(C)c1NC(=O)CSc1nnc(-c2ccco2)c(-c2ccco2)n1,inactive
17,O=C(Nc1ccccc1)C1=C(O)CC(c2ccco2)CC1=Nc1ccccc1 (configuration not stated),inactive
18,O=C(O)/C(=C/c1ccco1)NC(=O)c1ccccc1,inactive
19,COc1ccc2[nH]c3c4c(ccc3c2c1)C(=O)C=CC4=O,inactive
